Most compounds without a hit are left out; they make up all but 3.6% or so of the library.
B2AR arrestin ag = agonists recruiting beta-arrestin to human beta2-adrenergic receptor; Potency, µM (doses to about 46.1 µM), most hits filed as activators; 44,000 tested, under 10 active; AID 1347077; P07550; HTLA Tango cells, beta-arrestin recruitment, luciferase luminescence, 18 h;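 also: potency is read from the fitted curve at half-maximal effect; 0% = DMSO and full agonism = EC100 isoproterenol or metaproterenol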
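Tango cells expressing recombinant beta2-AR and beta-arrestin were treated with compounds (up to 46 microM titration) in DMEM with 1% FBS for 18 hr at 37 degrees C. Beta-arrestin recruitment drove tTA-dependent luciferase, read by luminescence; curves were fitted and classed.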
PTAP-TSG101 blk = blocks PTAP binding to human TSG101, validation. Q99816. Fluorescence polarization, FITC-PTAP peptide/Tsg101, 20 min. Potency, µM (doses to about 115 µM), hits mostly inhibitors. 44,000 tested, under 10 active; also: potency is read from the fitted curve at half-maximal effect; 0% is about no effect
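qHTS FP binding, 20 min r.t.: 10 uM Tsg101 domain + 50 nM FITC-PTAP peptide, pH 7.5 HEPES buffer with TCEP and EDTA.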
GPR32 ag = activates human resolvin D1 receptor GPR32 | O75388 | CHO-K1 GPR32 beta-arrestin PathHunter luminescence, 90 min; zero percent set by DMSO-only wells | activation, % at 76.9 µM | 48,000 compounds, 2.5% hits;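 active = activation of at least 60% and not above a set upper limit, about 1 call in 100 departs from these limits; inconclusive = activation of 40% to 60%, or above that upper limit; inactive = activation under 40%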; also: 0% is about no effect
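PathHunter beta-arrestin recruitment in CHO-K1 cells stably expressing ProLink-tagged GPR32. Cells were exposed to compound for 90 min at 37 C, then chemiluminescence was read after 1 h detection at ambient temperature; DMSO served as basal control.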
HTT-AS act = HTT-AS promoter activation | 48,000 compounds, 0.24% hits | Potency, µM (highest dose often 57.5 µM), for inactives: top-dose activity change, positive = activation, actives largely listed as activators | HEK293 HTT-AS promoter firefly luciferase reporter, 24 h; response scale: percent change from vehicle, -100% = no light | AID 1508624; also: potency is read from the fitted curve at half-maximal effect; nearly all actives have a fitted effect of over 55% in size
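Firefly luciferase signal from promoter-reporter HEK293 cells was scaled between vehicle (0%) and zero RLU (-100%). Compounds were tested at final concentrations of up to 57.5 uM over 24 h at 37 degrees C. PTC124 at 50 uM final served as control inhibitor.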
GALK inhibitor = GALK (human) enzyme inhibition | recombinant GALK, Kinase-Glo ATP luminescence, 1 h | Potency, µM (highest dose often 57.5 µM), for inactives: at the top dose activity, negative = inhibition, actives largely listed as inhibitors | 44,000 tested, under 10 active | AID 1347072;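 also: plate controls were full GALK reaction for no effect and reaction lacking GALK for full effect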
Target sequence (P51570 whole entry, looked up): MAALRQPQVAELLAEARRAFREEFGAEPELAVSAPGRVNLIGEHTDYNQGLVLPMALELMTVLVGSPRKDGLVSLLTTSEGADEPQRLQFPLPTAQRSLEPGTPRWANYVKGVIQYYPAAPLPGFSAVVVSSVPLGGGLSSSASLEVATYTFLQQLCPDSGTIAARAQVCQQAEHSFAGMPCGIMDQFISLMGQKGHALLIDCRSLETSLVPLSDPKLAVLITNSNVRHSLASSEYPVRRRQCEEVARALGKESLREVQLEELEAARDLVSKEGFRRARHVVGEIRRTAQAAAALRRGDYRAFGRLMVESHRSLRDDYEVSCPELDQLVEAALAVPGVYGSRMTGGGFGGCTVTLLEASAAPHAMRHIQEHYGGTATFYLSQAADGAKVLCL
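Human GALK (5 nM) was incubated with 35 uM ATP and 100 uM galactose in 20 mM HEPES pH 8.0 with MgCl2, NaCl, DTT and BSA for 1 h at room temperature. Remaining ATP was measured by Kinase-Glo Plus luminescence.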
HTT promoter inh = inhibitors of huntingtin promoter activity; 48,000 compounds, 0.93% hits; AID 1508623; HEK293 HTT promoter firefly luciferase reporter, 24 h; Potency, µM (titrated, usually from 57.5 µM), for the others: at the top dose activity change, negative = inhibition, actives largely listed as inhibitors; also: potency is read from the fitted curve at half-maximal effect; nearly all actives have a fitted effect of over 50% in size
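Firefly luciferase signal from promoter-reporter HEK293 cells was scaled between vehicle (0%) and zero RLU (-100%). Compounds were tested at final concentrations of up to 57.5 uM over 24 h at 37 degrees C. PTC124 at 50 uM final served as control inhibitor.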
Starred values were filed as active, the others as inactive; ! = not confirmed by another sample; [ ] = another dose, or the depositor's remark. Unless noted, calls follow the shape of the dose curve; as a rule, active = well fitted curve in the direction sought with a large enough effect; inconclusive = small, poorly fitted or top-dose-only effect, or another doubt; inactive = no such curve, though single readings can be large; an effect the other way counts as inactive or inconclusive.

Screening Cc1nn2c(=O)cc(COC(=O)c3ccc(NC(=O)COc4ccccc4F)cc3)nc2s1 returned B2AR arrestin ag inactive, PTAP-TSG101 blk inactive, GPR32 ag 62*, HTT-AS act -11%, GALK inhibitor 5% and HTT promoter inh -15%.
CC(C)(C)[N+]([O-])=Cc1ccc(S(=O)(=O)O)cc1S(=O)(=O)O was read as HTT-AS act -6% and HTT promoter inh -6%.
Screening Cc1ccc(C(=O)Nc2cccc(O)c2)cc1S(=O)(=O)N1CCCCCC1 returned B2AR arrestin ag inactive, PTAP-TSG101 blk inactive, GPR32 ag 82*, HTT-AS act -6%, GALK inhibitor 0% and HTT promoter inh -20%.
CC(C)Oc1ccc(CNC(=O)c2ccc3nc(SCc4ccc(F)cc4)n(C)c3c2)cc1 was read as B2AR arrestin ag inconclusive, PTAP-TSG101 blk inactive, GPR32 ag 1, HTT-AS act -20%, GALK inhibitor -1% and HTT promoter inh inconclusive.
Cc1ccc(C)c(N2CCN(C(=O)C3CCCN(S(=O)(=O)c4cccc5nsnc45)C3)CC2)c1 (stereo not given) was read as B2AR arrestin ag inactive, PTAP-TSG101 blk inactive, GPR32 ag 66*, HTT-AS act -45%, GALK inhibitor 2% and HTT promoter inh inconclusive.
For Cc1ccc(NC(=O)c2ccc(C)c(S(=O)(=O)N3CCCCCC3)c2)cc1 the results were B2AR arrestin ag inactive, PTAP-TSG101 blk inactive, GPR32 ag 39, HTT-AS act -19%, GALK inhibitor -2% and HTT promoter inh inconclusive.
CC(=O)c1ccc(O)c(C(N)=O)c1 was read as GPR32 ag -18, HTT-AS act -3% and HTT promoter inh -4%.
`COc1ccc(-c2cn3nc(N4CCC(C(=O)Nc5cccc(OC)c5)CC4)sc3n2)cc1` gave B2AR arrestin ag inactive, PTAP-TSG101 blk inactive, GPR32 ag 76*, HTT-AS act 0%, GALK inhibitor 1% and HTT promoter inh -9%.
For O=C(O)Cn1nnc(-c2ccc(OCc3cccc(C(F)(F)F)c3)cc2)n1 the results were B2AR arrestin ag inactive, PTAP-TSG101 blk inactive, GPR32 ag 0, HTT-AS act 14%, GALK inhibitor -1% and HTT promoter inh -7%.
Screening O=C(Nc1c(Cl)cccc1Cl)c1cc(-c2cccc(O)c2)on1 returned B2AR arrestin ag inactive, PTAP-TSG101 blk inactive, GPR32 ag 105* and GALK inhibitor -2%.
C#CC(C)(CC)NC(=O)Cn1nnc(-c2ccc(OCc3ccccc3C)cc2)n1 (stereo not given) was read as B2AR arrestin ag inactive, PTAP-TSG101 blk inactive, GPR32 ag 62*, HTT-AS act -22%, GALK inhibitor 9% and HTT promoter inh -4%.
`Cc1n[nH]c(C)c1S(=O)(=O)N1CCCC(C(=O)Nc2ccc(Cl)cc2)C1` (stereo not given) gave B2AR arrestin ag inactive, PTAP-TSG101 blk inactive, GPR32 ag 107*, HTT-AS act -47%, GALK inhibitor 0% and HTT promoter inh 28µM*.
For Cc1ccc(Cl)cc1-n1ncc2c(N3CCN(Cc4ccccc4)CC3)ncnc21 the results were B2AR arrestin ag inactive, PTAP-TSG101 blk inactive, GPR32 ag 85*, HTT-AS act -95%, GALK inhibitor 0% and HTT promoter inh 13µM*.
`Cc1ccc(NCc2cccn2-c2nnc(N3CCC(C(=O)NCc4ccc(OC(C)C)cc4)CC3)s2)cc1` gave B2AR arrestin ag inactive, PTAP-TSG101 blk inactive, GPR32 ag -26, HTT-AS act -43%, GALK inhibitor -10% and HTT promoter inh 28µM*.
`O=C(O)c1ccc(-c2cc3cccnc3c(-c3ccc4nonc4c3)n2)cc1` gave HTT-AS act -19% and HTT promoter inh 11%.
For Nc1c(C(=O)Nc2cccc(Cl)c2)sc2nc3c(cc12)CN(Cc1ccccc1)CC3 the results were B2AR arrestin ag inactive, PTAP-TSG101 blk inactive, GPR32 ag 61*, HTT-AS act 1%, GALK inhibitor 0% and HTT promoter inh -23%.
For CCCCN(C)CC(O)Cn1cc(/C=C/C(=O)c2ccc(Br)cc2)c2ccccc21 (stereo not given) the results were B2AR arrestin ag inactive, PTAP-TSG101 blk inactive, GPR32 ag 74*, HTT-AS act -34%, GALK inhibitor 6% and HTT promoter inh -17%.
CNCCC(Oc1ccc(C(F)(F)F)cc1)c1ccccc1 (stereo not given) was read as GPR32 ag 104*!, HTT-AS act -27% and HTT promoter inh -9%.
Cc1ccc(NC(=O)Cn2nc(C(F)(F)F)c3c2CCCC3)cc1 was read as B2AR arrestin ag inactive, PTAP-TSG101 blk inactive, GPR32 ag 77*, HTT-AS act -23%, GALK inhibitor 2% and HTT promoter inh inconclusive.
Screening CC(=O)c1cccc(NS(=O)(=O)c2cccc(S(=O)(=O)c3ccc(Br)cc3)c2)c1 returned B2AR arrestin ag inactive, PTAP-TSG101 blk inactive, GPR32 ag 63*, HTT-AS act -54%, GALK inhibitor -19% and HTT promoter inh 32µM*.
CCc1ccc(NC(=O)Cn2nnc(-c3ccccc3N)n2)cc1 was read as B2AR arrestin ag inactive, PTAP-TSG101 blk inactive, GPR32 ag 62*, HTT-AS act -11%, GALK inhibitor 4% and HTT promoter inh -15%.
Cc1ccc(-n2ncc3c(NC(C)c4ccccc4)ncnc32)cc1 (stereo not given) was read as B2AR arrestin ag inactive, PTAP-TSG101 blk inactive, GPR32 ag inconclusive, HTT-AS act 11%, GALK inhibitor -2% and HTT promoter inh -11%.
Screening CCOC(=O)C1CCCN(C(=O)c2cc3c(Cl)nc4ccccc4c3s2)C1 (stereo not given) returned B2AR arrestin ag inactive, PTAP-TSG101 blk inactive, GPR32 ag 21, HTT-AS act -84%, GALK inhibitor -1% and HTT promoter inh 5µM*.
For COc1ccc(-c2nnc(SCC(=O)N(C)C3CCCCC3)o2)cc1OC the results were B2AR arrestin ag inactive, PTAP-TSG101 blk inactive, GPR32 ag 5, HTT-AS act -7%, GALK inhibitor -2% and HTT promoter inh 0%.
NC1CCC(Nc2nc(Nc3ccc(C(=O)N4CCCCC4)cc3)c3ncn(-c4cccc(F)c4)c3n2)CC1 (stereo not given) was read as HTT-AS act inconclusive and HTT promoter inh 4%.
For COc1cccc(C(=O)Nc2nc(-c3nnn(-c4cc(C)ccc4C)c3C)ns2)c1 the results were B2AR arrestin ag inactive, PTAP-TSG101 blk inactive, GPR32 ag 31, HTT-AS act -31%, GALK inhibitor 3% and HTT promoter inh inconclusive.
For CCOc1ccc(-n2c(SCC(=O)N3CCCC3)nc3c([nH]c4ccccc43)c2=O)cc1 the results were B2AR arrestin ag inactive, PTAP-TSG101 blk inactive, GPR32 ag 77*, HTT-AS act -11%, GALK inhibitor -1% and HTT promoter inh -3%.
`CC(C)(C)c1ccc(-c2nc(SCCCOc3ccccc3)n3[nH]c(=O)cc3n2)cc1` gave B2AR arrestin ag inactive, PTAP-TSG101 blk inactive, GPR32 ag -20, HTT-AS act -27%, GALK inhibitor -3% and HTT promoter inh -27%.

Screening data deposited in PubChem by National Center for Advancing Translational Sciences (NCATS).
